The text below walks through data of PubChem BioAssay.

A short description of assay [1]: differential killing of epithelial or mesenchymal cells, primary screen, imaging, PC-3E GFP, TEM4-18 mCherry, co-culture (AID 1345086;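 active = compounds killing one labelled cell type while sparing the other, by normalised counts and ratio limits, not self-fluorescent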;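 for all read-outs here: cells exposed to compound for 72 h before imaging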;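 for red/green cell ratio (normalised): normalised mesenchymal count divided by normalised epithelial count so high means epithelial killing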). To be noted: imaging cell counts, at 1 µM; for red/green cell ratio (normalised): actives lie on both sides, counts scaled to control wells, 1 = unselective.
Assay [2] in a line: growth inhibition of DIPG glioma cells, dose response, cell-based, SU-DIPG-XVII, MIPE5.0, CellTiter-Glo, qHTS (AID 1347060; cut-off not given, nearly all actives have AC50 up to about 26 µM). To be noted: SU-DIPG-XVII viability, CellTiter-Glo ATP luminescence.
Assay [3] in a line: growth inhibition of DIPG glioma cells, dose response, cell-based, JHH-DIPG-1, MIPE4.0, CellTiter-Glo, qHTS (AID 1347062; cut-off not given, nearly all actives have AC50 up to about 27 µM). The settings on record: JHH-DIPG-1 viability, CellTiter-Glo ATP luminescence.
Assay [4] can be described thus: growth inhibition of DIPG glioma cells, dose response, cell-based, SU-DIPG-IV, MIPE4.0, CellTiter-Glo, qHTS (AID 1347063).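 Note: compound exposure lasted 48 hours before the viability readout.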 The settings on record: SU-DIPG-IV viability, CellTiter-Glo ATP luminescence.
Assay [5] in a line: growth inhibition of DIPG glioma cells, dose response, cell-based, SU-DIPG-XIII, MIPE5.0, CellTiter-Glo, qHTS (AID 1347064; cut-off not given, nearly all actives have AC50 up to about 23 µM). To be noted: SU-DIPG-XIII viability, CellTiter-Glo ATP luminescence.
Assay [6] can be described thus: viability loss in pontine glioma line – cell-based, SU-DIPG-XXV, MIPE5.0, CellTiter-Glo, qHTS, dose response (AID 1347065; cut-off not given, nearly all actives have AC50 up to about 26 µM;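 note: cells exposed to compound for 48 hours before ATP readout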). To be noted: CellTiter-Glo ATP luminescence.
Assay [7] in a line: SU-DIPG-VI glioma cell viability, MIPE4.0 library, CellTiter-Glo luminescence, qHTS (AID 1347066).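 Note: cells exposed to compound for 48 hours before readout.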 The settings on record: CellTiter-Glo ATP luminescence.
Assay [8] in a line: JHH-DIPG-1 glioma cell viability, MIPE5.0 library, CellTiter-Glo luminescence, qHTS (AID 1347067; cut-off not given, nearly all actives have AC50 up to about 26 µM;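 note: cells exposed to compound for 48 hours before readout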). The settings on record: JHH-DIPG-1 glioma viability, CellTiter-Glo ATP luminescence.
The nature of assay [9]: SU-DIPG-XXV glioma cell viability, MIPE5.0 library, qHTS (AID 1347068; cut-off not given, nearly all actives have IC50 up to about 30 µM).
A short description of assay [10]: growth inhibition of DIPG glioma cells, dose response, cell-based, SU-DIPG-XIII, MIPE4.0, CellTiter-Glo, qHTS (AID 1347061; cut-off not given, nearly all actives have AC50 up to about 37 µM;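 note: cells exposed to compound for 48 hours before readout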). To be noted: SU-DIPG-XIII viability, CellTiter-Glo ATP luminescence.
A short description of assay [11]: sensitizers of A549 cells to miR-34 induction, primary screen, imaging, A549 dox-inducible miR-34, nuclei and caspase counts (AID 1347080;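 active = compounds whose cell count with miR-34 switched on is under 0.7 times the count with it off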). The settings on record: A549 miR-34 inducible, Hoechst nuclei count, 48 h.
The nature of assay [12]: liver-stage malaria parasite growth inhibition, primary screen, cell-based, HepG2, luciferase luminescence, HepG2 viability (AID 624349; in the data active = parasite load remaining mostly below about 12%, no sharp cut-off; inactive = mostly above about 10%;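 note: 100% = mean of DMSO negative control wells on the same plate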). The settings on record: P. berghei liver stage in HepG2, luciferase luminescence, concentration not given here; parasite load remaining: stronger effect = lower value; viability: measured here: HepG2 viability without parasites.
Assay [13] deals with NAD(+) hydrolase SARM1 (Homo sapiens) (UniProt Q6SZW1). Description: SARM1 TIR NADase inhibitors, cell lysate, NAD-Glo luminescence (AID 1508614;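 active = compound whose remaining NAD level is above about 45 nM, limit read from the data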;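 note: higher remaining NAD means stronger inhibition of SARM1 NADase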). The settings on record: SAM-TIR HEK293T lysate NADase, at 1 µM, stronger effect = higher value.
Assay [14] concerns the target Mitogen-activated protein kinase 7 (Homo sapiens) (UniProt Q13164). Description: ERK5 transactivation activators in reporter cells, primary screen, cell-based, HTS (AID 1508626;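 active = luciferase signal above three times the same-plate solvent-only control wells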;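 note: luciferase driven by Gal4-ERK5 fusion binding five Gal4 sites before minimal TATA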). To be noted: HeLa Gal4-ERK5 transactivation, 18 h, at 5 µM, stronger effect = higher value.
A short description of assay [15]: polyglutamine-triggered caspase-3 activation inhibitors, cell-based (AID 1583). The settings on record: polyglutamine-induced caspase-3 activation, cell assay; stronger effect = higher value;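 tested at 10 µM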.
Assay [16] is described as follows: suppressors of polyQ aggregation in yeast, 75Q-TubU reporter (AID 1593). To be noted: Yeast 75Q polyglutamine aggregation reporter.
Assay [17] in a line: rescue of polyQ-huntingtin neuronal dysfunction in worms, whole organism, C. elegans mechanosensory neurons, N-terminal huntingtin (AID 1599). The settings on record: touch response, stronger effect = higher value.
A short description of assay [18]: inhibitors of mitochondrial cytochrome c release, biochemical, purified mitochondria (AID 1603).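 Note: mouse liver mitochondria challenged with calcium chloride; signal normalized to the plate average as 100%.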 The settings on record: stronger effect = lower value.
Assay [19] can be described thus: inhibitors of polyQ protein aggregation (AID 1604). To be noted: polyglutamine-induced protein aggregation inhibition assay; stronger effect = higher value; tested at 2.5 µM.
Assay [20] in a line: enhancers of glutamate uptake in motor neurons, MN-1 cell line (AID 1612).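 Note: tested at 1 µM final; 0% = mean of DMSO vehicle wells on each plate; positive means more glutamate uptake than control and negative means less.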 To be noted: MN-1 motor neuron cells, stronger effect = higher value.
A short description of assay [21]: reducers of polyQ inclusions in PC12 cells, cell-based, NGF-treated PC12, GFPQ80 (AID 1614).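 Note: lower means fewer inclusions and 0 means no inclusions at all.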 The settings on record: PC12 NGF-treated GFP-polyQ80 inclusion reduction.
Assay [22] is described as follows: suppressors of polyglutamine aggregation in yeast, 75Q-TubH (AID 1616). The settings on record: S. cerevisiae 75Q-TubH polyglutamine aggregation suppression; stronger effect = higher value.
Assay [23] is described as follows: survival rescue of mitochondrial mutant cells in low glucose, primary screen, MELAS cybrids, Rieske KO mouse fibroblasts, CellTiter-Glo (AID 1508586;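 active = mean z-score across replicates of 1.96 or higher in either the MELAS or the Rieske mutant cell line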;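 note: z relative to plate mean and SD of compound and empty wells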).
Where [24] appears, read: measured here: epithelial PC-3E GFP cell survival.
Setting [25] is: measured here: mesenchymal TEM4-18 mCherry cell survival.
Where [26] appears, read: stronger effect = lower value, cell number ratio, induced over uninduced.
Where [27] appears, read: measured here: relative caspase fold change +Dox/-Dox.
Setting [28] is: measured here: total cells with miR-34 induction, stronger effect = lower value.
The mark [29] stands for this setting: measured here: total cells without miR-34 induction.

Several values for one entry are separate records, joined by “and”; a condition that tells them apart may be missing. Equal entries are not always repeated. Inconclusive results are not listed. For part of these data: Potency and affinity values are given separately. Activity calls are given as the source filed them. Unless noted, no cut-off is given here; in the data, nearly all actives have AC50 up to about 30 µM.

NAD(+) hydrolase SARM1 (Homo sapiens), sequence (Q6SZW1 whole entry, looked up, the tested form may be a part): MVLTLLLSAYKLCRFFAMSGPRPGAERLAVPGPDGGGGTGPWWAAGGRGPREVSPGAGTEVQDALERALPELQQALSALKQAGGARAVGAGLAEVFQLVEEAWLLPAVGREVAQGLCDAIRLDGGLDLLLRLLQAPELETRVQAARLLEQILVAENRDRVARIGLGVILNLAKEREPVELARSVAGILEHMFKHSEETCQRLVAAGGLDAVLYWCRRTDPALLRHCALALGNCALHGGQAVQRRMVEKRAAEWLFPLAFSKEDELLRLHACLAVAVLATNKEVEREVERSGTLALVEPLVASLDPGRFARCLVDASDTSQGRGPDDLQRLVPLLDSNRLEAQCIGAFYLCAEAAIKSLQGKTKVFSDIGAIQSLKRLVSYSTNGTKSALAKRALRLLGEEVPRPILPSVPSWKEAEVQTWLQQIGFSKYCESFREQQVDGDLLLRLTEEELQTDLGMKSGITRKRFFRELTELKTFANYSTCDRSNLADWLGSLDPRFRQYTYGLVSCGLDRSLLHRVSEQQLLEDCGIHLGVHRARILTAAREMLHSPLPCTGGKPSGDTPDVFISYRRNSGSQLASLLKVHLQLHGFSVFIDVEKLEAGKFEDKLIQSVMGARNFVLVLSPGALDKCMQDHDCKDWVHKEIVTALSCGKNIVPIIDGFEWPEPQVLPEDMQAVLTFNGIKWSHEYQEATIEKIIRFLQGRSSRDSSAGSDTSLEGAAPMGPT
Mitogen-activated protein kinase 7 (Homo sapiens), sequence (Q13164 whole entry, looked up, the tested form may be a part): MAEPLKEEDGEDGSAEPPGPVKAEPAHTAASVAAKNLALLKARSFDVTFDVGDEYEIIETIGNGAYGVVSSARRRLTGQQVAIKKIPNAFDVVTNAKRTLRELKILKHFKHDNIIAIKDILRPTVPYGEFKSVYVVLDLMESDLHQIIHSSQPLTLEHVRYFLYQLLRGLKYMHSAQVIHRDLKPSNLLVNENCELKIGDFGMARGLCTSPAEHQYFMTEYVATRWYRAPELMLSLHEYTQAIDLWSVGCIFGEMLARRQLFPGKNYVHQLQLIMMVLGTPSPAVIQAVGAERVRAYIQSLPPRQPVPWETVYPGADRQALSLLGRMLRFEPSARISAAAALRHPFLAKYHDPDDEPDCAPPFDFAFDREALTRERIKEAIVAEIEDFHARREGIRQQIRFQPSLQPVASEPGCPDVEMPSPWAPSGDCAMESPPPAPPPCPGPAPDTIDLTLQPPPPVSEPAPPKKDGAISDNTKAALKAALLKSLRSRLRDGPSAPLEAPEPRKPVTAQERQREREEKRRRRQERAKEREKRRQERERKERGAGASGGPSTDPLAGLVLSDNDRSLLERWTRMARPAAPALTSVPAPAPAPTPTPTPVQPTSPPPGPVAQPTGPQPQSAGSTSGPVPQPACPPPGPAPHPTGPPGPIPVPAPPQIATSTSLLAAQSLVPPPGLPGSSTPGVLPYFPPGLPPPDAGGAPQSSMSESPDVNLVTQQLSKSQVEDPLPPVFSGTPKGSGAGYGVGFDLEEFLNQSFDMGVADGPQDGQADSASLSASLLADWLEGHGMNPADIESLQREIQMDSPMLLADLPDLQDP

In the case of `CC(C)C(C)/C=C/C(C)C1CCC2C3=CC=C4CC(O)CCC4(C)C3CCC21C` (stereo not given), the red/green cell ratio (normalised) in [1] is 0.85 (inactive). The normalised cell number in assay [1] (setting [24]) is 1; in assay [1] (setting [25]), 0.85. For the same compound, the outcome in assay [2], in assay [3], in assay [4], in [5], in [6] and in assay [7] was inactive. Also, the call in assay [8] and in assay [9] was inactive.

For `CC1(C)CCC[C@]2(C)[C@H]3CC(=O)O[C@]3(C)CC[C@@H]12`, the red/green cell ratio (normalised) in assay [1] is 1.09 (inactive). The normalised cell number in [1] (setting [24]) is 1.09; in assay [1] (setting [25]), 1.19. For the same compound, the compound was classed as inactive in assay [10], in [3] and in [7].

On to `CC(=O)OCC(=O)[C@@]1(O)[C@@H](C)CC2C3CCC4=CC(=O)C=C[C@]4(C)[C@@]3(F)[C@@H](O)C[C@@]21C` (stereo not given in full), for which the red/green cell ratio (normalised) in assay [1] is 0.93 (inactive). Besides, the normalised cell number in [1] (setting [24]) was found to be 1.21; in [1] (setting [25]) it was 1.13. Also, the fold change in assay [11] (setting [26]) was 0.963 (inactive); in assay [11] (setting [27]), 0.848. Moreover, the cell count came to 6280 in assay [11] (setting [28]) and 6520 in [11] (setting [29]).

Turning to `N[C@@H](CC(=O)N1CCn2c(nnc2C(F)(F)F)C1)Cc1cc(F)c(F)cc1F`, the parasite load remaining in assay [12] was 48.9% (inactive). The compound further showed a viability in assay [12] of 95.5%. For the same compound, in assay [1], the red/green cell ratio (normalised) was 1.25 (inactive). The normalised cell number in assay [1] (setting [24]) came out at 0.94; in [1] (setting [25]), 1.18. Moreover, the compound was called inactive in assay [10], in [3], in [5], in assay [6], in assay [7] and in [8]. Besides, the compound was classed as inactive in [9]. Also, in [13], the remaining NAD was 10 nM (inactive). For the same compound, the luciferase signal in [14] is 92 AU (inactive).

In the case of `COc1ccc(C2Sc3ccccc3N(CCN(C)C)C(=O)C2OC(C)=O)cc1` (stereo not given), the inhibition in assay [15] was 5.24%. This compound also gave a score in assay [16] of 1.09. The compound further returned a rescue above control in assay [17] of -7.88. Besides, in assay [18], the cytochrome c release ratio amounted to 1.1. In [19], this compound registered an inhibition of aggregation of 45.9%. Moreover, the glutamate uptake change in [20] was determined as 4.81%. The inclusion score in assay [21] is 2. The same compound registered an aggregation suppression score in assay [22] of 0.716. Further, the parasite load remaining in assay [12] was 163% (inactive) and 58.1% (inactive). Further, the viability in assay [12] was 88.6% and 96.1%. Moreover, in assay [1], the red/green cell ratio (normalised) was 1.25 (inactive). Moreover, the normalised cell number in assay [1] (setting [24]) is 0.98; in assay [1] (setting [25]), 1.22. The result in assay [3], in assay [4] and in assay [7] was inactive. Further, the fold change in [11] (setting [26]) is 0.937 (inactive) and 0.887 (inactive); in assay [11] (setting [27]), 0.646 and 4.46. Further, the cell count was 7800 and 11500 in assay [11] (setting [28]); 8320 and 13000 in assay [11] (setting [29]). In addition, the z-score in assay [23] (MELAS cybrid survival, CellTiter-Glo 48 h, stronger effect = higher value) was -0.332 (inactive); in assay [23] (Rieske KO mouse fibroblast survival, CellTiter-Glo 72 h), -0.2.
